# Assay results taken from the OligoGym collection.
# Experiments:
# Assay in all cases: pooled miR-30 sensor sort-seq; sequence = guide strand
# Conditions in all cases: shRNA
# PQLC1 = target: PQLC1
# PRADC1 = target: PRADC1
# PRM2 = target: PRM2
# PRKX = target: PRKX
# PRODH2 = target: PRODH2
# PROC = target: PROC
# PRKAR1B = target: PRKAR1B
# PRPS2 = target: PRPS2
# PRSS27 = target: PRSS27
# PSKH2 = target: PSKH2
# PSMD14 = target: PSMD14
# PSMC1 = target: PSMC1
# PSMB6 = target: PSMB6
# PTBP2 = target: PTBP2
# PTPN7 = target: PTPN7
# PTGFR = target: PTGFR
# PTH2R = target: PTH2R
# PTGFRN = target: PTGFRN
# Note: reference of the scale not given here.
sequence,measurement,setting,value
TTGAGCTCGTTGGCCACACGGA,sensor-assay potency score (higher = more potent),PQLC1,-0.78
ATCATCTCCACGTAGAAGCTGT,sensor-assay potency score (higher = more potent),PRADC1,-0.485
TCGAGAGCAGTGTCTGCGCCTA,sensor-assay potency score (higher = more potent),PRM2,-0.978
TTGCCCATGCAACTGCTGCCTG,sensor-assay potency score (higher = more potent),PRM2,-0.795
TAATGAGGTCTTTTACATGGAA,sensor-assay potency score (higher = more potent),PRKX,-0.747
AAAATTGGAAACGCTGTAGTGT,sensor-assay potency score (higher = more potent),PRODH2,-0.189
ATTGAGGAAGCTCACCTCGCGC,sensor-assay potency score (higher = more potent),PROC,-1.35
TGACTTTGGTGTAAACGCCGTA,sensor-assay potency score (higher = more potent),PROC,-0.165
ATGTTGCTCATGACCTCGCTGC,sensor-assay potency score (higher = more potent),PROC,-0.588
AAGTTGAGGACGAAGGTGCGGT,sensor-assay potency score (higher = more potent),PROC,-0.189
TTCATGTTTCCTAATCGCCTTG,sensor-assay potency score (higher = more potent),PRKX,-0.603
TTTGGTGTAAACGCCGTAGTTG,sensor-assay potency score (higher = more potent),PROC,-0.456
TTTGCGGATCCGCAGCACCTGG,sensor-assay potency score (higher = more potent),PROC,-1.65
TAGACCTCGACGTGCTCCGGGC,sensor-assay potency score (higher = more potent),PRM2,-1
TTGGTGTAAACGCCGTAGTTGT,sensor-assay potency score (higher = more potent),PROC,-1.16
TTTCCTAATCGCCTTGTTCTGT,sensor-assay potency score (higher = more potent),PRKX,-0.676
TTTCTCTTAACTTCCAGCTGGG,sensor-assay potency score (higher = more potent),PRM2,0.205
TTCTCAGACACCATGTTGCTCA,sensor-assay potency score (higher = more potent),PROC,0.141
TTGTCGGTGGTGCTCTTGCTGT,sensor-assay potency score (higher = more potent),PROC,-1.32
TCCATCTTCAAACTGGACGGGC,sensor-assay potency score (higher = more potent),PRKAR1B,-0.749
TTGGCGAACCCAAAGTCCGTGA,sensor-assay potency score (higher = more potent),PRKX,-0.61
TATAGTGAGACTGGCCATGGGT,sensor-assay potency score (higher = more potent),PRM2,-0.496
TCATGTTTCCTAATCGCCTTGT,sensor-assay potency score (higher = more potent),PRKX,0.781
TTCCTAATCGCCTTGTTCTGTC,sensor-assay potency score (higher = more potent),PRKX,-0.396
TTCGAGAGCAGTGTCTGCGCCT,sensor-assay potency score (higher = more potent),PRM2,-0.241
TTGCTCTTGCCCATGCAACTGC,sensor-assay potency score (higher = more potent),PRM2,-0.57
TTGCTCATGACCTCGCTGCACT,sensor-assay potency score (higher = more potent),PROC,-0.963
TCGCTGCTGGAGAACACTGAGT,sensor-assay potency score (higher = more potent),PROC,-1.33
TTCTCTTAACTTCCAGCTGGGG,sensor-assay potency score (higher = more potent),PRM2,-0.773
TAGCTGAAGAGCTCGCCGCCCG,sensor-assay potency score (higher = more potent),PRKX,-0.771
TGAAAATACGGTTCTCACGTTT,sensor-assay potency score (higher = more potent),PRODH2,0.0951
TTCTCTGGCTTCAAGTCCCTGT,sensor-assay potency score (higher = more potent),PRKX,-0.5
TTGGAGTGCAGGTACTCGATGG,sensor-assay potency score (higher = more potent),PRKX,-0.357
TTTTTCTTAATTTCCAGCTGGG,sensor-assay potency score (higher = more potent),PRM2,0.485
TCATTGTCGGTGGTGCTCTTGC,sensor-assay potency score (higher = more potent),PROC,-0.681
TCGCCTTGTTCTGTCAACCACG,sensor-assay potency score (higher = more potent),PRKX,-0.962
ATTGTGTACGTGTTGCTCCTGC,sensor-assay potency score (higher = more potent),PRKX,0.0637
TTAATGAGGTCTTTTACATGGA,sensor-assay potency score (higher = more potent),PRKX,-0.298
TGCCTGTACACCTCGTGCGAGC,sensor-assay potency score (higher = more potent),PRM2,-1.54
TTGCGCCTTCTGCAGGAGCGAT,sensor-assay potency score (higher = more potent),PRM2,-1.7
TTCCTGGTTCTGCAGCCTCTGC,sensor-assay potency score (higher = more potent),PRM2,-1.75
AATACATTTGAAAATACGGTTC,sensor-assay potency score (higher = more potent),PRODH2,-0.869
TATACTTGAAAGTTGTCGCCTC,sensor-assay potency score (higher = more potent),PRPS2,0.742
TTGTCCTTTTTATCTTGTCGGG,sensor-assay potency score (higher = more potent),PRPS2,-0.968
TAATTGGTGAAGGGCACTGGTG,sensor-assay potency score (higher = more potent),PRSS27,-1.57
TTACAAATGAGTCTGGTGGGGC,sensor-assay potency score (higher = more potent),PRSS27,-0.115
TTTTCGACTCTTCACCTGGATG,sensor-assay potency score (higher = more potent),PSKH2,-1.22
TAGAAGACTGTGCAGATCCAGG,sensor-assay potency score (higher = more potent),PSKH2,-0.858
TTCTTCTACAGCCTTATTGTAA,sensor-assay potency score (higher = more potent),PSMD14,-1.22
AATATCTGCATAGGTCTCCTGG,sensor-assay potency score (higher = more potent),PSMC1,-0.497
TTGTCCTTGTCATCCTTCTTGC,sensor-assay potency score (higher = more potent),PSMC1,-0.829
TTGTGGTTGAGCAGGACCGAGC,sensor-assay potency score (higher = more potent),PSMC1,-1.36
TAGTCCATGAATTAATGCCTGG,sensor-assay potency score (higher = more potent),PSMD14,-1.08
TTGAGCAGGACCGAGCAGCCAG,sensor-assay potency score (higher = more potent),PSMC1,-1.07
TAGTTTGTCTATAAAGTCCTTC,sensor-assay potency score (higher = more potent),PSKH2,-0.109
TAATGGTTTCATTTGTTCCTGA,sensor-assay potency score (higher = more potent),PSMC1,-0.172
TAGCTTGGAACACTGGATCAAC,sensor-assay potency score (higher = more potent),PSMD14,-0.999
TTGCCTTTCAGAATCTTCCTGT,sensor-assay potency score (higher = more potent),PSKH2,0.856
TCGTGAATAGGTGTCAGCTTGT,sensor-assay potency score (higher = more potent),PSMB6,-0.101
GTATCGGTAACACATCTCCTTA,sensor-assay potency score (higher = more potent),PSMB6,-1.65
TTGACCTTCGTGCTTGGCCCAA,sensor-assay potency score (higher = more potent),PSKH2,-1.26
TTGGTTTTGACCTTCGTGCTTG,sensor-assay potency score (higher = more potent),PSKH2,0.0948
TACCATGTAAACTTGATCCTCA,sensor-assay potency score (higher = more potent),PSKH2,0.763
TTGTCAGTCACTCGATTGGCGA,sensor-assay potency score (higher = more potent),PSMB6,-1.6
TTAACATTTTTAACAGTGCCAG,sensor-assay potency score (higher = more potent),PSMD14,-1.04
TTACCATGTAAACTTGATCCTC,sensor-assay potency score (higher = more potent),PSKH2,-0.301
TTGTCTATAAAGTCCTTCGCCA,sensor-assay potency score (higher = more potent),PSKH2,-0.69
TTGCAGACACTCTTCCTTGGTC,sensor-assay potency score (higher = more potent),PSMB6,-0.171
TTCAATGCTGTGGAAACCGAGC,sensor-assay potency score (higher = more potent),PSMB6,-0.63
TAATTCTCTCTAACTTCAGTAA,sensor-assay potency score (higher = more potent),PSMC1,-0.505
AACTTCAGTAATTTTAACCGGC,sensor-assay potency score (higher = more potent),PSMC1,0.102
TAGCCATAGATGTAGGAGCTCC,sensor-assay potency score (higher = more potent),PSMB6,-0.837
TTTAATTCTCTCTAACTTCAGT,sensor-assay potency score (higher = more potent),PSMC1,-0.456
TCAGCTTGTCAGTCACTCGATT,sensor-assay potency score (higher = more potent),PSMB6,-0.432
TTTCTTGTCCTTGTCATCCTTC,sensor-assay potency score (higher = more potent),PSMC1,0.111
AAATTTTCGACTCTTCACCTGG,sensor-assay potency score (higher = more potent),PSKH2,0.215
TTGCCTTGATGTCAGCACCAGA,sensor-assay potency score (higher = more potent),PSMC1,-0.927
TTTGTGAGAATAATGTGACTTA,sensor-assay potency score (higher = more potent),PSKH2,0.516
TATCGGTAACACATCTCCTTAA,sensor-assay potency score (higher = more potent),PSMB6,-0.95
TTTGTCTTGGTTCATGTCCTAA,sensor-assay potency score (higher = more potent),PSMD14,-1.03
TTAAATTTTGCATCAGTACAGG,sensor-assay potency score (higher = more potent),PSMB6,-0.777
TTGTTCTGGAGTCCGCCCCCAG,sensor-assay potency score (higher = more potent),PSMB6,-1.38
TAGGTAGCATCAACATAGCCAT,sensor-assay potency score (higher = more potent),PSMB6,-0.545
AATGCTGTGGAAACCGAGCTGG,sensor-assay potency score (higher = more potent),PSMB6,-0.331
ATCTTCTTCTTCTACAGCCTTA,sensor-assay potency score (higher = more potent),PSMD14,-0.913
TTTGTCTATAAAGTCCTTCGCC,sensor-assay potency score (higher = more potent),PSKH2,-0.325
TTCAGCAGTTCCAACATTGTTC,sensor-assay potency score (higher = more potent),PSMC1,-0.616
TAGCAACATCTTCTGTTCCAGT,sensor-assay potency score (higher = more potent),PSMD14,-0.472
TGAACTAGCTAGACCAGTCTGC,sensor-assay potency score (higher = more potent),PTBP2,0.184
TAGAACAGGAAACTGAAGCTCA,sensor-assay potency score (higher = more potent),PTPN7,0.0685
TCTGTGTTGTAGAAACACCAGG,sensor-assay potency score (higher = more potent),PTGFR,-1.29
TAAATAAACATCACAACAGCAA,sensor-assay potency score (higher = more potent),PTH2R,-0.154
TCTTCTTCCAGTTGCTTGGGGC,sensor-assay potency score (higher = more potent),PTPN7,-0.37
TCTTGCCACACCATCTCCCAGA,sensor-assay potency score (higher = more potent),PTPN7,-0.679
TTAAGTAACACCTTAACTGAAT,sensor-assay potency score (higher = more potent),PTH2R,-1.01
TAAGCTGTGCATAAAATCCCAT,sensor-assay potency score (higher = more potent),PTH2R,-0.0361
TTTGATGTCTTCTGTGTTGTAG,sensor-assay potency score (higher = more potent),PTGFR,0.583
TTTAGTGTAACACACTTTGTTT,sensor-assay potency score (higher = more potent),PTGFRN,-0.905
TTCTTCTTCCAGTTGCTTGGGG,sensor-assay potency score (higher = more potent),PTPN7,0.0231
TATTTTAGCGTCCAGTCCCCGT,sensor-assay potency score (higher = more potent),PTGFRN,-1.12
TTTGTGACTCCAATACACCGCT,sensor-assay potency score (higher = more potent),PTGFR,-0.161
TAGTGCAATGCAATCGTCTGAA,sensor-assay potency score (higher = more potent),PTH2R,-0.115
TTGTAGAAACACCAGGTCCTCG,sensor-assay potency score (higher = more potent),PTGFR,-0.683
TTTAATGGAACTAAGCTCCCAA,sensor-assay potency score (higher = more potent),PTGFR,0.844
TAAAACAACGCCATCCACCCGT,sensor-assay potency score (higher = more potent),PTGFRN,-0.0584
TTTCTTTGCTAACATCCCGAAC,sensor-assay potency score (higher = more potent),PTGFRN,-1.24
TTTCAGCACAAGGACAATCTGC,sensor-assay potency score (higher = more potent),PTH2R,-0.513
TTCTGGTGTCTGATGGTCTGGC,sensor-assay potency score (higher = more potent),PTPN7,-0.217
TTAAATATAGGACCTGAGGTTT,sensor-assay potency score (higher = more potent),PTGFRN,-1.13
TTGTGTTTGAAAGAAGCGCAGC,sensor-assay potency score (higher = more potent),PTGFR,-0.804
TTGACTGGCAAGCTTATAGAGA,sensor-assay potency score (higher = more potent),PTGFR,-0.966
ATTGATGTAATCTCCGTCCTCC,sensor-assay potency score (higher = more potent),PTPN7,0.571
TAACTAACTGAAATATTGCCAA,sensor-assay potency score (higher = more potent),PTGFR,-0.195
TAGAACTCTAACCGTATTCAGA,sensor-assay potency score (higher = more potent),PTH2R,-0.533
TTGCACAACAATGAAACACCAA,sensor-assay potency score (higher = more potent),PTGFR,0.0591
TTAACCATTAAAAAGCTGCAGT,sensor-assay potency score (higher = more potent),PTGFRN,-0.442
TAGCTGCTAAGATCGGTGCTTG,sensor-assay potency score (higher = more potent),PTH2R,-0.715
TAGAATATCATCTCCCTGCCTC,sensor-assay potency score (higher = more potent),PTH2R,-0.315
TTTGCCAGAGATAAGCACCATG,sensor-assay potency score (higher = more potent),PTH2R,-0.588
TTTAGATCCTAATTGCTCCTAT,sensor-assay potency score (higher = more potent),PTH2R,0.713
